Compound activity (PubChem BioAssay)
This excerpt belongs to a sample that is enriched for hits.
mHTT-CaM PPI inh: disrupts binding of mutant huntingtin to calmodulin. P42858. inhibition, % at 15 µM. AlphaScreen His-mHTT/GST-CaM binding, luminescence. hit rate 3.6% among 190,000. AID 1671202;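 further: 0% = both proteins with DMSO and 100% = one protein alone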
Pf apPOL block: Pf-apPOL DNA polymerase inhibition; Recombinant Pf-apPOL, molecular beacon fluorescence, 1.5 h; inhibition, % at 10 µM; hit rate 0.25% among 210,000; AID 1794808
* hit, by the source's call; x = no result shown. No stated cut-off is given here; in the data, active means inhibition above about 50%; inactive means the rest.

SMILES	mHTT-CaM PPI inh	Pf apPOL block
CCOC(CNC(=O)c1ccc2c(c1)nc(C)n2-c1ccc(Br)cc1)OCC	21	-3
CC(C)C(=O)N1CCc2c(nc3cc(-c4ccccc4Cl)[nH]n3c2=O)C1	12	-1
N#Cc1cccc(-c2cn3c(n2)N(C(=O)COc2ccccc2)CCC3)c1	55*	-1
Cc1ccnc(N2CCC(C(=O)NCCCN3CCCCC3)CC2)n1	-18	-4
C=C1CCN([C@@H](CC(C)C)C(=O)NCc2cc(OC)c(OC)c(OC)c2)S(=O)(=O)c2ccccc21	35	-5
Cc1ccc(C2CC(c3cccs3)=NN2C(=O)CN(C)C(=O)C(C)C)cc1 (stereo unspecified)	26	0
Cc1ccccc1C1=N/C(=C\c2sccc2C)C(=O)O1	20	1
O=C(Cc1cccc(F)c1)Nc1nnc(C2CC(=O)N(c3ccccc3)C2)o1 (stereo unspecified)	41	-5
O=C(NCCCn1ccnc1)c1cc(-c2ccc(Br)cc2)nc2ccccc12	44	-2
Cc1ccc(OCC(=O)Nc2nnc(C3CC(=O)N(c4ccccc4)C3)o2)cc1 (stereo unspecified)	22	-2
O=C(Nc1ccc(N2CCOCC2)cc1)c1ccccc1F	4	0
Cc1ccc(N2C(=O)CSC2c2ccccc2Cl)cc1 (stereo unspecified)	-15	3
N#Cc1c(N)nc(SCC(=O)Nc2ccccc2)c(C#N)c1-c1ccccc1	22	0
O=C(NCCc1c[nH]c2ccccc12)c1cc2nc(-c3cccs3)cc(C(F)(F)Cl)n2n1	82*	-1
CCNc1nccc(N2CCC(CC(=O)N3CCN(c4cccc(Cl)c4)CC3)CC2)n1	51*	-6
CCOc1ccc(N2CC(c3nnc(NC(=O)c4ccccc4)o3)CC2=O)cc1 (stereo unspecified)	82*	-3
Cc1ccc2nc3c(C(=O)N4CCN(Cc5ccccc5)CC4)cccn3c(=O)c2c1	84*	-3
Cc1ccc(/C=C2\C(=O)Nc3ccc(Br)cc32)o1	75*	0
O=C(C1CCCC1)N1CCN(c2nc(CN3CCCCCC3)cs2)CC1	16	4
CCOc1cc2c(c([N+](=O)[O-])c1)NC(c1ccccc1F)C1CC=CC21 (stereo unspecified)	95*	-2
CC1CN(C(=O)c2ccc([N+](=O)[O-])cc2Cl)CC(C)O1 (stereo unspecified)	-2	-1
CC(C)(C)n1cnc2cc(NCc3ccc(Br)cc3)ccc21	61*	-4
CC(C)(C)OC(=O)COc1ccc2c(c1)OC(=CC1=Cc3ccccc3OC1)C2=O	8	-3
COc1ccc(N2C(N)=C(C#N)C(c3ccc(Br)cc3)C3=C2CCCC3=O)cc1 (stereo unspecified)	25	-5
Cc1nc(N2CCC(C)CC2)c2cnn(-c3ccc(F)cc3)c2n1	-42	-2
SMILES	mHTT-CaM PPI inh	Pf apPOL block
CC(=O)Nc1ccc(SC[C@H](c2ccccc2)N2CCN(CCc3ccccc3)CCC2=O)cc1	98*	-6
O=c1/c(=C/c2cccc(Cl)c2)sc2ncnn12	0	-1
CCCCNC(=O)C1CC(=O)N(CCc2c[nH]c3ccc(Cl)cc23)C1 (stereo unspecified)	3	-4
COc1ccccc1NC(=O)NCCNc1cc(N2CCOCC2)nc(C)n1	-7	-1
Cc1nnc(NC(=O)CSc2nc(N)cc(N)n2)s1	-1	-1
CC(=O)N1CCN(CC(=O)N2N=C(c3ccc(C)cc3)CC2c2ccc(C)cc2)CC1 (stereo unspecified)	71*	-11
COc1ccc(C2/C=C\CN(Cc3ccco3)CC(=O)N2Cc2ccc(F)cc2)cc1 (stereo unspecified)	61*	-4
COCCN=C1Nc2ccccc2NC12CCCN(C(=O)c1n[nH]c3c1CCCC3)C2 (stereo unspecified)	-2	-2
O=C(C1CC(=O)N(c2ccccc2)C1)N1CCOCC1 (stereo unspecified)	-9	-2
CC1=NN2C(C1)c1ccccc1OC21C(=O)Nc2ccccc21 (stereo unspecified)	80*	-13
Nc1cc(=O)[nH]c(SCCOc2ccc(Cl)cc2)n1	100*	-10
COc1ccc(N2C(=O)CC(Sc3nc4ccccc4s3)C2=O)cc1 (stereo unspecified)	29	-8
CC(C)c1ccc(CNC(=O)c2nc3cccnc3n(C)c2=O)cc1	62*	0
Cc1ccc(S(=O)(=O)Nc2ccc(Cl)cc2)cc1[N+](=O)[O-]	9	-1
O=C1CSC(c2cn(-c3ccccc3)nc2-c2cccs2)N1Cc1ccccc1 (stereo unspecified)	3	2
CC(C)CC(=O)N1CC(c2nc(-c3ccc(F)cc3)no2)C2(CCOCC2)C1 (stereo unspecified)	3	-12
COCC(=O)N1CCc2c(c(C(=O)NCc3ccc(F)cc3)nn2C)C1	-2	-9
O=C(Nc1ccc(Cl)cc1)N(Cc1cccnc1)Cc1ccccc1Cl	2	-14
CCCc1oc2cc(OCC(=O)OC)c(CC)cc2c(=O)c1-c1ccc2c(c1)OCCCO2	-1	-1
CSc1ccccc1NC(=O)c1cn2c(n1)COCC2	16	1
